Measured values published in PubChem BioAssay (Tox21).
Where “and” joins values, the source holds several entries; their conditions need not be identical. Equal entries are not always repeated. Records with an inconclusive call do not appear. Calls of active or inactive are those of the source. Unless noted, the call rests on the fitted dose curve; in most records, active means well fitted curve in the direction sought with a large enough effect in the repeat runs; inconclusive means weak or mixed curves; inactive means no such curve, though single readings can be large; an effect the other way counts as inactive or inconclusive.

Columns and labels:
[1] = qHTS assay to identify small molecule agonists of H2AX (AID 1224845; active means well fitted activation curve with a large enough effect in the signal ratio in the repeat runs, not every such curve was filed as active; the % refers to the signal ratio)
How it was run: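 Wild-type CHO-K1 cells, plated overnight, exposed 3hr at 37C to 15 concentrations (0.76% DMSO final). Lysed, then HTRF anti-pH2AX (S139) cryptate and anti-H2AX-d2 antibodies, 24 hr room temperature; 665/620 nm emission read.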

[2] = qHTS assay to identify small molecule agonists of the hypoxia (HIF-1) signaling pathway (AID 1224846; active means well fitted activation curve with a large enough effect in the signal ratio in the repeat runs, not every such curve was filed as active; the % refers to the signal ratio)
How it was run: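 Reporter induction in HRE-bla ME-180 cells is taken as agonism: cells sit 5 hrs after plating, receive compounds or DMSO only, incubate 17 hrs at 37C under 5% CO2, and are loaded with CCF4-AM for beta-lactamase FRET measurement.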

[3] = qHTS assay to identify small molecule agonists of H2AX - cell viability counter screen (AID 1224847; calls by dose curve; further: top concentration of the series differs between compounds; nearly all actives have a fitted effect of over 30% in size)
How it was run: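 Compounds tested at 15 concentrations were incubated 3 hr at 37C with wild-type CHO-K1 cells; cellular ATP-based luminescence (CellTiter-Glo) indicated viability.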

[4] = qHTS assay to identify small molecule antagonists of the estrogen related receptor (ERR) signaling pathway from Tox21 library (AID 1224848); further: nearly all actives have a fitted effect of over 50% in size
How it was run: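 Compounds dissolved in DMSO are pin-transferred onto ERR reporter cells (2,000 per well) that have settled for 6 h at 37 C. Plates then incubate 18 h at 37 C before ONE-Glo luciferase reagent and a luminescence read 30 min later.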

[5] = qHTS assay to identify small molecule agonists of the estrogen related receptor (ERR) signaling pathway from Tox21 library (AID 1224849; calls by dose curve; further: nearly all actives have a fitted effect of over 15% in size); settings: ERR reporter cell line, ONE-Glo luciferase, 18 h
How it was run: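 Tox21 compounds tested for ERR agonism in an NTP reporter cell line: 18 h treatment at 37 C, then ONE-Glo luminescence.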

[6] = qHTS RealTime-Glo MT Cell Viability Assay in HepG2 cells - 24 hour (AID 1224867); further: nearly all actives have a fitted effect of over 50% in size
How it was run: (§1)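 Tox21 10K library screened in qHTS format on HepG2 cells carrying RealTime-Glo reagents. Compounds were added after a 5 h preincubation, and the luminescent signal from continuous culture was measured repeatedly during 40 h treatment.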

[7] = qHTS RealTime-Glo MT Cell Viability Assay in HEK293 cells - 32 hour (AID 1224868); further: top concentration of the series differs between compounds; nearly all actives have a fitted effect of over 50% in size
How it was run: (§2)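 Luminescence generated by NanoLuc from substrate produced by living HEK293 cells served as the viability signal. Each value reflects the reading at its stated time point during continuous 40 h compound exposure at 37 C.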

[8] = A CellTox Green Cytotoxicity Assay to monitor cytotoxicity in HEK293 cells - 0 hour (AID 1224869); further: nearly all actives have a fitted effect of over 50% in size
How it was run: (§3)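 Tox21 screen in HEK293: membrane-impermeant cyanine dye fluoresces on binding dead-cell DNA; compound pinned 5 h post-seeding, plates held at 37 C, signal read repeatedly through 40 h.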

[9] = qHTS RealTime-Glo MT Cell Viability Assay in HepG2 cells - 40 hour (AID 1224870); further: nearly all actives have a fitted effect of over 50% in size
How it was run: (§4)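 HepG2 cells (600/well) mixed with RealTime-Glo MT reagent, settled 5 h at 37 C/5% CO2 before compound addition. Nonlytic NanoLuc luminescence from viable-cell prosubstrate reduction read repeatedly during 40 h treatment at 37 C.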

[10] = A CellTox Green Cytotoxicity Assay to monitor cytotoxicity in HEK293 cells - 40 hour (AID 1224871); further: nearly all actives have a fitted effect of over 45% in size
How it was run: as §3

[11] = qHTS RealTime-Glo MT Cell Viability Assay in HepG2 cells - 8 hour (AID 1224873); further: nearly all actives have a fitted effect of over 55% in size
How it was run: as §4

[12] = qHTS RealTime-Glo MT Cell Viability Assay in HEK293 cells - 40 hour (AID 1224874); settings: RealTime-Glo luminescence; max response: active compounds read low; further: nearly all actives have a fitted effect of over 50% in size
How it was run: (§5)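 HEK293 + NanoLuc + prosubstrate, 600 cells/well; 5 h, 37 C/5% CO2; compound 23 nL in DMSO by pintool; 37 C; luminescence read at 0, 8, 16, 24, 32 and 40 h time points.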

[13] = A CellTox Green Cytotoxicity Assay to monitor cytotoxicity in HEK293 cells - 24 hour (AID 1224875); further: nearly all actives have a fitted effect of over 45% in size
How it was run: as §3

[14] = A CellTox Green Cytotoxicity Assay to monitor cytotoxicity in HepG2 cells - 16 hour (AID 1224876); further: nearly all actives have a fitted effect of over 45% in size
How it was run: (§6)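 Measurements at 0, 8, 16, 24, 32 and 40 h of treatment captured CellTox Green fluorescence in HepG2 cells that had been co-plated with reagent and preincubated 5 h at 37 C/5% CO2.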

[15] = qHTS RealTime-Glo MT Cell Viability Assay in HepG2 cells - 32 hour (AID 1224877); further: nearly all actives have a fitted effect of over 55% in size
How it was run: as §1

[16] = A CellTox Green Cytotoxicity Assay to monitor cytotoxicity in HepG2 cells - 24 hour (AID 1224878); further: nearly all actives have a fitted effect of over 45% in size
How it was run: as §6

[17] = A CellTox Green Cytotoxicity Assay to monitor cytotoxicity in HepG2 cells - 40 hour (AID 1224879); further: nearly all actives have a fitted effect of over 40% in size
How it was run: as §6

[18] = qHTS RealTime-Glo MT Cell Viability Assay in HEK293 cells - 0 hour (AID 1224880)
How it was run: as §5

[19] = A CellTox Green Cytotoxicity Assay to monitor cytotoxicity in HEK293 cells - 32 hour (AID 1224881); further: nearly all actives have a fitted effect of over 40% in size
How it was run: as §3

[20] = qHTS RealTime-Glo MT Cell Viability Assay in HEK293 cells - 16 hour (AID 1224872)
How it was run: as §2
On the % scale 0 is the no-effect control and ±100 the full control effect.

C=C1C[C@]23C[C@@]1(O)CC[C@H]2[C@@]12C=C[C@H](O)[C@@](C)(C(=O)O1)[C@H]2[C@@H]3C(=O)O
inactive: Potency [1] | outcome [2] | Potency [3] | Potency [4] | activity change, positive = activation ([5]; at 92.4 µM (top of the series)) 4.32% and 5.25% | Potency [6] | Potency [7] | Potency [8] | Potency [9] | Potency [10] | Potency [11] | max response [12] 3.96% and 1.17% | Potency [13] | Potency [14] | Potency [15] | Potency [16] | Potency [17] | Potency [18] | Potency [19]

CN=C(NC#N)NCCSCc1nc[nH]c1C
inactive: Potency [1] | outcome [2] | Potency [3] | Potency [4] | activity change, positive = activation ([5]; at 92.4 µM (top of the series)) 2.07% | Potency [6] | Potency [7] | Potency [8] | Potency [9] | Potency [10] | Potency [11] | max response [12] 4.13% and 1.71% | Potency [13] | Potency [14] | Potency [15] | Potency [16] | Potency [17] | Potency [18] | Potency [19]

OCCOCCOCCOCCOCCO
inactive: Potency [1] | outcome [2] | Potency [3] | Potency [4] | activity change, positive = activation ([5]; at 92.4 µM (top of the series)) 2.04% and 4.48% | Potency [6] | Potency [7] | Potency [8] | Potency [9] | Potency [10] | max response [12] 2.45% and 0.674% | Potency [14] | Potency [15] | Potency [16] | Potency [17] | Potency [18] | Potency [19]

Cc1cc(C)cc(O)c1
inactive: Potency [1] | outcome [2] | Potency [3] | Potency [4] | activity change, positive = activation ([5]; at 92.4 µM (top of the series)) 8.03% and 0.796% | Potency [6] | Potency [7] | Potency [8] | Potency [9] | Potency [10] | max response [12] 6.28% and 8.82% | Potency [13] | Potency [14] | Potency [15] | Potency [16] | Potency [17] | Potency [18] | Potency [19]

CC(=O)OCc1ccc2c(c1)OCO2
inactive: Potency [1] | outcome [2] | Potency [3] | Potency [4] | activity change, positive = activation ([5]; at 92.4 µM (top of the series)) -6.11% and 0.823% | Potency [6] | Potency [7] | Potency [8] | Potency [9] | Potency [10] | Potency [11] | max response [12] 2.92% and 8.23% | Potency [13] | Potency [14] | Potency [15] | Potency [16] | Potency [17] | Potency [18] | Potency [19]

O=[N+]([O-])c1cc(C(F)(F)F)ccc1Cl
inactive: Potency [1] | outcome [2] | Potency [3] | Potency [4] | activity change, positive = activation ([5]; at 92.4 µM (top of the series)) 3.85% | Potency [6] | Potency [7] | Potency [8] | Potency [9] | Potency [10] | Potency [20] | Potency [11] | max response [12] -1.22% and -0.472% | Potency [13] | Potency [14] | Potency [15] | Potency [16] | Potency [17] | Potency [18] | Potency [19]

CCCCCC(C)=O
inactive: Potency [1] | outcome [2] | Potency [3] | Potency [4] | activity change, positive = activation ([5]; at 92.4 µM (top of the series)) 9.83% and 4.6% | Potency [6] | Potency [7] | Potency [8] | Potency [9] | Potency [10] | Potency [20] | Potency [11] | max response [12] 0.796% and 0.918% | Potency [13] | Potency [14] | Potency [15] | Potency [16] | Potency [17] | Potency [18] | Potency [19]

N#CCC(=O)O
inactive: Potency [1] | outcome [2] | Potency [3] | Potency [4] | activity change, positive = activation ([5]; at 92.4 µM (top of the series)) 4.35% and -0.59% | Potency [6] | Potency [7] | Potency [8] | Potency [9] | Potency [10] | Potency [20] | Potency [11] | max response [12] -0.419% and 10.1% | Potency [14] | Potency [15] | Potency [16] | Potency [17] | Potency [18] | Potency [19]

COC(=O)/C=C\C(=O)OC
inactive: Potency [1] | outcome [2] | Potency [3] | Potency [4] | activity change, positive = activation ([5]; at 42.5 µM (top of the series)) 7.01% | activity change, positive = activation ([5]; at 92.4 µM (top of the series)) 2.62% | Potency [6] | Potency [7] | Potency [8] | Potency [9] | Potency [10] | Potency [20] | Potency [11] | max response [12] 12.2% and 10.6% | Potency [13] | Potency [14] | Potency [15] | Potency [16] | Potency [17] | Potency [18] | Potency [19]

O=C1OC(=O)c2c(Cl)c(Cl)c(Cl)c(Cl)c21
inactive: Potency [1] | outcome [2] | Potency [3] | Potency [4] | activity change, positive = activation ([5]; at 92.4 µM (top of the series)) -24.8% | Potency [6] | Potency [7] | Potency [8] | Potency [9] | Potency [10] | Potency [20] | Potency [11] | max response [12] 1.44% | Potency [13] | Potency [14] | Potency [15] | Potency [16] | Potency [17] | Potency [18] | Potency [19]

O=Cc1ccc(CO)o1
inactive: Potency [1] | outcome [2] | Potency [3] | Potency [4] | activity change, positive = activation ([5]; at 92.4 µM (top of the series)) 0.746% and -3.97% | Potency [6] | Potency [7] | Potency [8] | Potency [9] | Potency [10] | Potency [11] | max response [12] -0.203% and -12.4% | Potency [14] | Potency [15] | Potency [16] | Potency [17] | Potency [18] | Potency [19]

Cc1cc(C)c(O)c(C)c1
inactive: Potency [1] | outcome [2] | Potency [3] | Potency [4] | activity change, positive = activation ([5]; at 92.4 µM (top of the series)) 10.5% and 2.09% | Potency [6] | Potency [7] | Potency [8] | Potency [9] | Potency [10] | Potency [11] | max response [12] 3.39% and -0.795% | Potency [13] | Potency [14] | Potency [15] | Potency [16] | Potency [17] | Potency [18] | Potency [19]
